# PubChem BioAssay (NCI)
# “And” between values parts separate entries of the source, which are not always exact repeats. Equal entries are not always repeated. The panel holds about 83,000 compounds, 20% with a hit somewhere; the sample as a whole holds those more often.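 96-well plates, one dose, 48 hours. Percent growth reported; active if below 10.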 The source made the active and inactive calls.
# What was measured:
# Assay in all cases: NCI-60 one-dose screen, 48 h (100 = growth as untreated, 0 = no growth, -100 = all killed)
# Settings in all cases: 10 µM unless noted
# UACC-62 melanoma = tested on: UACC-62 melanoma
# TK-10 renal = tested on: TK-10 renal
# HCT-15 colon = tested on: HCT-15 colon
# SNB-75 CNS = tested on: SNB-75 CNS
# SNB-19 CNS = tested on: SNB-19 CNS
# U251 CNS = tested on: U251 CNS
# PC-3 prostate = tested on: PC-3 prostate
# SK-MEL-5 melanoma = tested on: SK-MEL-5 melanoma
# LOX IMVI melanoma = tested on: LOX IMVI melanoma
# SK-MEL-2 melanoma = tested on: SK-MEL-2 melanoma
# EKVX NSCLC = tested on: EKVX NSCLC
# SN12C renal = tested on: SN12C renal
# UO-31 renal = tested on: UO-31 renal
# ACHN renal = tested on: ACHN renal
# CAKI-1 renal = tested on: CAKI-1 renal
# A498 renal = tested on: A498 renal
# CCRF-CEM leukemia = tested on: CCRF-CEM leukemia
# MOLT-4 leukemia = tested on: MOLT-4 leukemia
# SK-MEL-28 melanoma = tested on: SK-MEL-28 melanoma
smiles,measurement,setting,value
Cc1ccc2c(/C=C/c3ccc(N(C)C)cc3)ccc(C(C)C)cc1-2,growth,UACC-62 melanoma,68.4% [100 µM] (inactive) and 58.1% [100 µM] (inactive)
same,growth,TK-10 renal,104% [100 µM] (inactive) and -33% [100 µM] (active)
O=C(CN1CCOCC1)N1CCOCC1,growth,HCT-15 colon,111% (inactive) and 98% (inactive)
same,growth,SNB-75 CNS,106% (inactive) and 104% (inactive)
same,growth,SNB-19 CNS,103% (inactive) and 105% (inactive)
same,growth,U251 CNS,107% (inactive)
same,growth,PC-3 prostate,90.8% (inactive)
same,growth,SK-MEL-5 melanoma,107% (inactive) and 105% (inactive)
same,growth,UACC-62 melanoma,93.9% (inactive) and 96.6% (inactive)
same,growth,LOX IMVI melanoma,99.6% (inactive) and 100% (inactive)
same,growth,SK-MEL-2 melanoma,109% (inactive)
same,growth,EKVX NSCLC,117% (inactive) and 84% (inactive)
same,growth,SN12C renal,95.9% (inactive) and 97.7% (inactive)
same,growth,UO-31 renal,68% (inactive) and 80% (inactive)
same,growth,TK-10 renal,96.8% (inactive) and 104% (inactive)
same,growth,ACHN renal,108% (inactive) and 98.9% (inactive)
same,growth,CAKI-1 renal,105% (inactive) and 88.3% (inactive)
same,growth,A498 renal,108% (inactive)
same,growth,CCRF-CEM leukemia,106% (inactive)
same,growth,MOLT-4 leukemia,97.9% (inactive) and 103% (inactive)
O=[N+]([O-])c1ccc(-n2[nH]nnc2=S)cc1,growth,HCT-15 colon,97.5% (inactive)
same,growth,SNB-75 CNS,89.1% (inactive)
same,growth,U251 CNS,108% (inactive)
same,growth,PC-3 prostate,92% (inactive)
same,growth,SK-MEL-5 melanoma,122% (inactive)
same,growth,UACC-62 melanoma,94.6% (inactive)
same,growth,LOX IMVI melanoma,94.4% (inactive)
same,growth,SK-MEL-28 melanoma,106% (inactive)
same,growth,SK-MEL-2 melanoma,109% (inactive)
same,growth,EKVX NSCLC,101% (inactive)
same,growth,SN12C renal,94% (inactive)
same,growth,UO-31 renal,80.5% (inactive)
same,growth,TK-10 renal,116% (inactive)
same,growth,ACHN renal,102% (inactive)
same,growth,CAKI-1 renal,95.6% (inactive)
same,growth,CCRF-CEM leukemia,106% (inactive)
same,growth,MOLT-4 leukemia,102% (inactive)
COC(=O)C(=O)C(C(=O)C(=O)Nc1ccccc1C(C)=O)c1nc2ccc(C(=O)c3ccccc3)cc2[nH]c1=O (stereo not drawn),growth,UACC-62 melanoma,48.7% [100 µM] (inactive) and 10.4% [100 µM] (inactive)
same,growth,TK-10 renal,114% [100 µM] (inactive) and 17.9% [100 µM] (inactive)
C=C1C(=O)OC2/C=C(\CO)CC/C=C(\CO)CC(OC(=O)C(C)C)C12 (stereo not drawn),growth,UACC-62 melanoma,-89.5% [100 µM] (active) and -98.8% [100 µM] (active)
same,growth,TK-10 renal,-97% [100 µM] (active) and -96.5% [100 µM] (active)
CCCCCn1sc(=O)n(Cc2ccc(CNC(=O)C(C)c3ccc(CC(C)C)cc3)cc2)c1=O (stereo not drawn),growth,HCT-15 colon,101% (inactive) and -35% (active)
same,growth,SNB-75 CNS,94.3% (inactive) and -20.9% (active)
same,growth,U251 CNS,87.4% (inactive) and 8.32% (active)
same,growth,PC-3 prostate,93.7% (inactive) and -64.4% (active)
same,growth,SK-MEL-5 melanoma,101% (inactive) and -89.2% (active)
same,growth,UACC-62 melanoma,96.9% (inactive) and -65.1% (active)
same,growth,LOX IMVI melanoma,104% (inactive) and -92.7% (active)
same,growth,SK-MEL-28 melanoma,107% (inactive) and -52.5% (active)
same,growth,SK-MEL-2 melanoma,106% (inactive) and -18.6% (active)
same,growth,EKVX NSCLC,96.9% (inactive) and -65.7% (active)
same,growth,SN12C renal,95.3% (inactive) and -52.9% (active)
same,growth,UO-31 renal,85.8% (inactive) and -100% (active)
same,growth,TK-10 renal,106% (inactive) and -86.8% (active)
same,growth,ACHN renal,92.4% (inactive) and -100% (active)
same,growth,CAKI-1 renal,91.2% (inactive) and -73% (active)
same,growth,A498 renal,113% (inactive) and 40% (inactive)
same,growth,CCRF-CEM leukemia,95.8% (inactive) and 2.99% (active)
same,growth,MOLT-4 leukemia,101% (inactive) and -4.68% (active)
NC(=S)Nc1[nH]c(=S)nc2c1SC1=N/C(=C\c3ccco3)C(=O)N12,growth,UACC-62 melanoma,25.1% [100 µM] (inactive) and 18.6% [100 µM] (inactive)
same,growth,TK-10 renal,75.1% [100 µM] (inactive) and 26.4% [100 µM] (inactive)
NC(=O)c1ccccc1OCC(O)CO (stereo not drawn),growth,HCT-15 colon,98.1% (inactive)
same,growth,SNB-75 CNS,84.5% (inactive)
same,growth,SNB-19 CNS,102% (inactive)
same,growth,U251 CNS,99.5% (inactive)
same,growth,PC-3 prostate,103% (inactive)
same,growth,SK-MEL-5 melanoma,101% (inactive)
same,growth,UACC-62 melanoma,98.5% (inactive)
same,growth,LOX IMVI melanoma,104% (inactive)
same,growth,SK-MEL-28 melanoma,105% (inactive)
same,growth,SK-MEL-2 melanoma,103% (inactive)
same,growth,SN12C renal,101% (inactive)
same,growth,UO-31 renal,99.7% (inactive)
same,growth,TK-10 renal,110% (inactive)
same,growth,ACHN renal,103% (inactive)
same,growth,A498 renal,94.6% (inactive)
same,growth,CCRF-CEM leukemia,93.6% (inactive)
same,growth,MOLT-4 leukemia,108% (inactive)
CN(C)c1ccc(C(Cc2ccc3ccccc3n2)Cc2ccc3ccccc3n2)cc1,growth,HCT-15 colon,51.1% (inactive) and 78.8% (inactive)
same,growth,SNB-75 CNS,110% (inactive) and 88.5% (inactive)
same,growth,U251 CNS,43.5% (inactive) and 81.2% (inactive)
same,growth,PC-3 prostate,16% (inactive) and 61.5% (inactive)
same,growth,SK-MEL-5 melanoma,19.8% (inactive) and 76.7% (inactive)
same,growth,UACC-62 melanoma,44.5% (inactive) and 73% (inactive)
same,growth,LOX IMVI melanoma,31.3% (inactive) and 81.8% (inactive)
same,growth,SK-MEL-28 melanoma,74.9% (inactive) and 92.8% (inactive)
same,growth,SK-MEL-2 melanoma,70% (inactive) and 88.5% (inactive)
same,growth,EKVX NSCLC,49.2% (inactive) and 72.9% (inactive)
same,growth,SN12C renal,48.7% (inactive) and 81.6% (inactive)
same,growth,UO-31 renal,2.9% (active) and 56.3% (inactive)
same,growth,TK-10 renal,74.1% (inactive) and 121% (inactive)
same,growth,ACHN renal,50.5% (inactive) and 89.6% (inactive)
same,growth,CAKI-1 renal,26.1% (inactive) and 74.9% (inactive)
same,growth,A498 renal,33.7% (inactive) and 59.3% (inactive)
same,growth,CCRF-CEM leukemia,41.7% (inactive) and 67.4% (inactive)
same,growth,MOLT-4 leukemia,11.4% (inactive) and 74.6% (inactive)
COc1cc2oc3c(c(=O)c2c(O)c1/C=C/C(C)C)CCC(C)(C)Oc1cc(O)ccc1-3,growth,UACC-62 melanoma,-23.1% [100 µM] (active) and -100% [100 µM] (active)
same,growth,TK-10 renal,35% [100 µM] (inactive) and -96.5% [100 µM] (active)
Clc1ccc(C2NN=C3c4ccccc4OCC32)cc1 (stereo not drawn),growth,UACC-62 melanoma,4.4% [100 µM] (active) and -69.2% [100 µM] (active)
same,growth,TK-10 renal,7.98% [100 µM] (active) and 5.96% [100 µM] (active)
CN1CCN(CCC=C2c3ccccc3Sc3ccc(S(=O)(=O)N(C)C)cc32)CC1,growth,HCT-15 colon,46.4% (inactive) and 59.2% (inactive)
same,growth,PC-3 prostate,52.7% (inactive) and 61.6% (inactive)
same,growth,SK-MEL-5 melanoma,26.4% (inactive) and 69.1% (inactive)
same,growth,UACC-62 melanoma,-42.7% (active)
same,growth,LOX IMVI melanoma,15.9% (inactive) and 40.7% (inactive)
same,growth,SK-MEL-2 melanoma,68.5% (inactive) and 53.7% (inactive)
same,growth,EKVX NSCLC,80.1% (inactive) and 84.8% (inactive)
same,growth,UO-31 renal,36.7% (inactive) and 56.9% (inactive)
same,growth,TK-10 renal,70.5% (inactive) and 87.2% (inactive)
same,growth,ACHN renal,65.8% (inactive) and 73.1% (inactive)
same,growth,CAKI-1 renal,48.5% (inactive) and 94.9% (inactive)
same,growth,CCRF-CEM leukemia,54.2% (inactive) and 31.6% (inactive)
same,growth,MOLT-4 leukemia,46.3% (inactive) and 28.2% (inactive)
CCC(C)C1(O)OC2CC3(C)OC(=CC3=O)/C(C)=C\C3OC(=O)C1(C)C32 (stereo not drawn),growth,UACC-62 melanoma,-34.4% [100 µM] (active) and -100% [100 µM] (active)
same,growth,TK-10 renal,41.8% [100 µM] (inactive) and -90.7% [100 µM] (active)
Cc1ccc(/C=N/Nc2nc3ccccc3s2)s1,growth,UACC-62 melanoma,45% [100 µM] (inactive) and 40.5% [100 µM] (inactive)
same,growth,TK-10 renal,14.8% [100 µM] (inactive) and 8.44% [100 µM] (active)
O=C(NC1=NC2C=CC([N+](=O)[O-])=CC2S1)C(=O)Nn1c(=S)[nH]c2ccccc2c1=O (stereo not drawn),growth,UACC-62 melanoma,-8.33% [100 µM] (active) and 16.8% [100 µM] (inactive)
same,growth,TK-10 renal,7.66% [100 µM] (active) and 13.1% [100 µM] (inactive)
COc1cc(C(=O)N/N=C/c2ccc(N(C)C)cc2)cc(OC)c1OC,growth,HCT-15 colon,20% (inactive)
same,growth,SNB-75 CNS,38.4% (inactive)
same,growth,SNB-19 CNS,53.3% (inactive)
same,growth,U251 CNS,3.96% (active)
same,growth,PC-3 prostate,25.4% (inactive)
same,growth,SK-MEL-5 melanoma,7.49% (active)
same,growth,UACC-62 melanoma,43.1% (inactive)
same,growth,LOX IMVI melanoma,20.5% (inactive)
same,growth,SK-MEL-28 melanoma,53.8% (inactive)
same,growth,EKVX NSCLC,75.7% (inactive)
same,growth,SN12C renal,41.3% (inactive)
same,growth,ACHN renal,45.1% (inactive)
same,growth,A498 renal,-3.05% (active)
same,growth,CCRF-CEM leukemia,8.58% (active)
same,growth,MOLT-4 leukemia,-0.126% (active)
O=C1CC(c2ccccc2)NCCCCN2CC(CN1)C(C(O)c1ccccc1)C2=O (stereo not drawn),growth,UACC-62 melanoma,72.5% [100 µM] (inactive) and 81.1% [100 µM] (inactive)
same,growth,TK-10 renal,97.8% [100 µM] (inactive) and 88.7% [100 µM] (inactive)
Cc1cc(S(=O)(=O)O)c(NC(=O)c2oc3cc(O)ccc3c(=O)c2C)cc1Cl,growth,UACC-62 melanoma,85.1% [100 µM] (inactive) and 89.4% [100 µM] (inactive)
same,growth,TK-10 renal,90.8% [100 µM] (inactive) and 91.7% [100 µM] (inactive)
